According to PubChem BioAssay (NCI):
This is part of a sample that, as a whole, favours compounds with a hit. Of some 79,000 tested, about 15% had one in any assay. Activity calls are given as the source filed them. No stated cut-off is given here; in the data, active means growth inhibition above about 70%; inactive means the rest.

Experiments:
[1] = NCI Yeast Anticancer Drug Screen. Data for the mec2-1 strain (AID 157); details: S. cerevisiae mec2-1 strain, stronger effect = higher value
Outline: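 Strain: mec2-1 (DNA repair/cell cycle alteration). Compound exposure, then growth measured; inhibition expressed relative to vehicle.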

[2] = NCI Yeast Anticancer Drug Screen. Data for the rad14 strain (AID 159);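 further: 0% = growth of vehicle-treated control cultures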; details: S. cerevisiae rad14 strain growth inhibition, stronger effect = higher value
Outline: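 Compound-treated yeast with a defined DNA-repair lesion; growth inhibition normalised to vehicle-treated cultures.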

[3] = NCI Yeast Anticancer Drug Screen. Data for the sgs1 mgt1 strain (AID 161);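 further: 0% = growth of cultures given vehicle only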; details: S. cerevisiae sgs1 mgt1 strain, stronger effect = higher value
Outline: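 Inhibition of yeast growth, normalised to vehicle-treated controls, is reported for a strain bearing genetic alterations in DNA damage repair.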

[4] = NCI Yeast Anticancer Drug Screen. Data for the CLN2oe strain (AID 163);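 further: 0% = growth of vehicle-only control cultures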; details: S. cerevisiae CLN2oe strain, stronger effect = higher value
Outline: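 Growth of a genetically modified yeast strain is measured after compound exposure and compared with cultures given vehicle alone.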

[5] = NCI Yeast Anticancer Drug Screen. Data for the cln2 rad14 strain (AID 165);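 further: 0% = growth equal to vehicle treated cultures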; details: S. cerevisiae cln2 rad14 strain, stronger effect = higher value
Outline: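 Compounds are applied to the cln2 rad14 yeast strain, and growth is then compared with that of vehicle-treated cultures to give inhibition.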

[6] = NCI Yeast Anticancer Drug Screen. Data for the bub3 strain (AID 167); details: S. cerevisiae bub3 mutant strain, stronger effect = higher value
Outline: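 Growth of a checkpoint-deficient yeast mutant is measured after compound exposure. Values represent inhibition relative to vehicle.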

[7] = NCI Yeast Anticancer Drug Screen. Data for the wt2 strain (AID 169);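 further: 0% = growth of vehicle-treated yeast cultures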; details: S. cerevisiae wt2 strain growth inhibition, stronger effect = higher value
Outline: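 This strain belongs to a panel of yeast strains with defined genetic alterations in DNA damage repair or cell cycle control. Compounds are applied, and growth inhibition is measured against vehicle-treated cultures.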

[8] = NCI Yeast Anticancer Drug Screen. Data for the sgs1 strain (AID 173);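 further: 0% = growth of vehicle-only control cultures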; details: S. cerevisiae sgs1 mutant, stronger effect = higher value
Outline: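 Growth of a yeast strain bearing a defined genetic alteration is measured after compound treatment. Inhibition is expressed relative to vehicle-only controls.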

[9] = NCI Yeast Anticancer Drug Screen. Data for the mlh1 rad18 strain (AID 175); details: S. cerevisiae mlh1 rad18 strain growth inhibition, stronger effect = higher value
Outline: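 Read-out is yeast growth inhibition, calculated against vehicle-only controls. The compound was applied to a strain engineered with DNA damage repair alterations.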

[10] = NCI Yeast Anticancer Drug Screen. Data for the rad18 strain (AID 177); details: S. cerevisiae rad18 mutant growth inhibition, stronger effect = higher value
Outline: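 Growth of the mutant yeast strain after compound exposure, normalised to vehicle-only cultures.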

[11] = NCI Yeast Anticancer Drug Screen. Data for the rad52 strain (AID 147);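 further: 0% = growth of vehicle-treated control cultures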; details: S. cerevisiae rad52 mutant growth inhibition, stronger effect = higher value
Outline: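 Compounds are applied to a genetically defined yeast strain lacking normal DNA damage repair, and inhibition of growth is expressed relative to cultures given vehicle only.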

[12] = NCI Yeast Anticancer Drug Screen. Data for the wt1 strain (AID 149);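 further: 0% = growth of vehicle-treated wt1 cultures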; details: S. cerevisiae wt1 strain (SPY 50644) growth inhibition, stronger effect = higher value
Outline: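 Readout: yeast growth inhibition, normalised to vehicle controls, in the wt1 strain exposed to test compounds.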

[13] = NCI Yeast Anticancer Drug Screen. Data for the rad50EPP+ strain (AID 151);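 further: 0% = growth of vehicle-treated control cultures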; details: S. cerevisiae rad50 mutant strain, stronger effect = higher value
Outline: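 Compounds were applied to the rad50EPP+ yeast strain, which bears a defined DNA repair alteration, and growth inhibition was determined relative to vehicle-treated cultures.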

[14] = NCI Yeast Anticancer Drug Screen. Data for the mgt1 strain (AID 153); details: S. cerevisiae mgt1 mutant growth inhibition, stronger effect = higher value
Outline: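 Strain: mgt1 yeast, one of a set carrying defined DNA damage repair or cell cycle control alterations. Compound-treated growth compared with vehicle.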

[15] = NCI Yeast Anticancer Drug Screen. Data for the rad50 strain (AID 155);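 further: 0% = growth of vehicle-only cultures of the same strain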; details: S. cerevisiae rad50 strain growth inhibition, stronger effect = higher value
Outline: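 Compounds were tested on a yeast strain with an engineered DNA damage repair alteration; the reported value is growth inhibition normalised to vehicle treatment.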

[16] = NCI Yeast Anticancer Drug Screen. Data for the mlh1 strain (AID 171);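 further: 0% = growth of vehicle-treated control cultures of the same strain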; details: S. cerevisiae mlh1 strain growth inhibition, stronger effect = higher value
Outline: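 Growth of the mutant yeast strain after compound exposure, expressed as inhibition relative to vehicle-only controls.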

[17] = at 5.0 µM (retest, dose inferred, filed as 0.5)
[18] = at 50.0 µM (retest, dose inferred, filed as 5.0)

Measured: growth inhibition

C[C@]12CC[C@H](O)CC1=CC[C@@H]1[C@@H]2CC[C@]2(C)C(=O)CC[C@@H]12
inactive: [1]; [17] 56% | [1]; at 11.0 µM -66% | [2]; at 1.2 µM -57% | [2]; at 3.7 µM -52% | [2]; at 11.0 µM -39% | [3]; [17] -7% | [4]; at 1.2 µM -16% | [4]; at 3.7 µM 2% | [4]; at 11.0 µM 8% | [4]; at 33.0 µM 54% | [5]; [17] 64% | [6]; at 1.2 µM -23% | [6]; at 3.7 µM -36% | [6]; [17] 20% | [6]; at 11.0 µM -17% | [7]; at 1.2 µM -52% | [7]; at 3.7 µM -42% | [7]; at 11.0 µM -37% | [7]; at 33.0 µM 59% | [8]; at 1.2 µM -75% | [8]; at 3.7 µM -56% | [8]; at 11.0 µM -65% | [9]; [17] 37% | [10]; at 1.2 µM -29% | [10]; at 3.7 µM -24% | [10]; at 11.0 µM -7%
active: [1]; at 33.0 µM 79% | [1]; [18] 98% | [1]; at 50.0 µM 87.8% | [1]; at 100.0 µM 90% | [2]; at 33.0 µM 77% | [2]; at 100.0 µM 96% | [3]; [18] 80% | [3]; at 50.0 µM 88.1% | [4]; at 100.0 µM 94% | [5]; [18] 75% | [5]; at 50.0 µM 88.5% | [6]; at 33.0 µM 72% | [6]; [18] 78% | [6]; at 50.0 µM 86.2% | [6]; at 100.0 µM 92% | [7]; at 100.0 µM 92% | [8]; at 33.0 µM 77% | [8]; at 100.0 µM 97% | [9]; [18] 99% | [9]; at 50.0 µM 87.7% | [10]; at 33.0 µM 78% | [10]; at 100.0 µM 95%

O=C(Nc1cc(Cl)ccc1Cl)C(Cl)(Cl)Cl
inactive: [11]; at 1.2 µM 1% | [11]; at 3.7 µM 6% | [11]; at 11.0 µM 12% | [11]; at 33.0 µM 22% | [11]; at 100.0 µM 30% | [12]; at 1.2 µM 0% | [12]; at 3.7 µM 2% | [12]; at 11.0 µM 4% | [12]; at 33.0 µM 6% | [12]; at 100.0 µM 6% | [13]; at 1.2 µM 2% | [13]; at 3.7 µM 8% | [13]; at 11.0 µM 14% | [13]; at 33.0 µM 22% | [13]; at 100.0 µM 25% | [14]; at 1.2 µM 1% | [14]; at 3.7 µM 3% | [14]; at 11.0 µM 6% | [14]; at 33.0 µM 5% | [14]; at 100.0 µM -22% | [15]; at 1.2 µM 2% | [15]; at 3.7 µM 6% | [15]; [17] 16% | [15]; at 11.0 µM 13% | [15]; at 33.0 µM 26% | [15]; [18] 41% | [15]; at 50.0 µM 53.9% | [15]; at 100.0 µM 26% | [1]; at 1.2 µM 1% | [1]; at 3.7 µM 6% | [1]; [17] -4% | [1]; at 11.0 µM 11% | [1]; at 33.0 µM 19% | [1]; [18] 58% | [1]; at 50.0 µM 61.3% | [1]; at 100.0 µM 25% | [2]; at 1.2 µM 3% | [2]; at 3.7 µM 6% | [2]; at 11.0 µM 13% | [2]; at 33.0 µM 21% | [2]; at 100.0 µM 30% | [3]; [17] 1% | [3]; [18] 32% | [3]; at 50.0 µM 24.1% | [4]; at 1.2 µM 4% | [4]; at 3.7 µM 5% | [4]; at 11.0 µM 10% | [4]; at 33.0 µM 7% | [4]; at 100.0 µM 9% | [5]; [17] 32% | [5]; [18] -6% | [5]; at 50.0 µM -52.4% | [6]; at 1.2 µM -1% | [6]; at 3.7 µM 3% | [6]; [17] -11% | [6]; at 11.0 µM 8% | [6]; at 33.0 µM 10% | [6]; [18] 31% | [6]; at 50.0 µM 28.1% | [6]; at 100.0 µM 12% | [7]; at 1.2 µM 1% | [7]; at 3.7 µM 2% | [7]; at 11.0 µM 5% | [7]; at 33.0 µM 3% | [7]; at 100.0 µM 6% | [16]; at 1.2 µM 1% | [16]; at 3.7 µM 4% | [16]; at 11.0 µM 5% | [16]; at 33.0 µM 12% | [16]; at 100.0 µM 20% | [8]; at 1.2 µM 1% | [8]; at 3.7 µM 3% | [8]; at 11.0 µM 7% | [8]; at 33.0 µM 10% | [8]; at 100.0 µM 19% | [9]; [17] -1% | [9]; at 50.0 µM 63.6% | [10]; at 1.2 µM 2% | [10]; at 3.7 µM 4% | [10]; at 11.0 µM 16% | [10]; at 33.0 µM 23% | [10]; at 100.0 µM 31%
active: [9]; [18] 70%

OCC(O)C(O)CO (centres undefined) (tested in a mixture with another compound)
active: [15]; [18] 82%
inactive: [11]; at 1.2 µM -2% | [11]; at 3.7 µM -3% | [11]; at 11.0 µM -1% | [11]; at 33.0 µM -4% | [11]; at 100.0 µM 8% | [12]; at 1.2 µM -4% | [12]; at 3.7 µM -4% | [12]; at 11.0 µM -5% | [12]; at 33.0 µM -2% | [12]; at 100.0 µM 0% | [13]; at 1.2 µM 1% | [13]; at 3.7 µM 2% | [13]; at 11.0 µM 6% | [13]; at 33.0 µM 9% | [13]; at 100.0 µM 10% | [14]; at 1.2 µM 0% | [14]; at 3.7 µM -2% | [14]; at 11.0 µM -1% | [14]; at 33.0 µM 5% | [14]; at 100.0 µM 0% | [15]; at 1.2 µM -8% | [15]; at 3.7 µM -17% | [15]; [17] -130% | [15]; at 11.0 µM -3% | [15]; at 33.0 µM 16% | [15]; at 50.0 µM 15.4% | [15]; at 100.0 µM -1% | [1]; at 1.2 µM -1% | [1]; at 3.7 µM 0% | [1]; [17] -47% | [1]; at 11.0 µM -6% | [1]; at 33.0 µM 0% | [1]; [18] -1% | [1]; at 50.0 µM 32.4% | [1]; at 100.0 µM 3% | [2]; at 1.2 µM -1% | [2]; at 3.7 µM -5% | [2]; at 11.0 µM -4% | [2]; at 33.0 µM -3% | [2]; at 100.0 µM -1% | [3]; [17] -57% | [3]; [18] 39% | [3]; at 50.0 µM -2.1% | [4]; at 1.2 µM 2% | [4]; at 3.7 µM -1% | [4]; at 11.0 µM 0% | [4]; at 33.0 µM 0% | [4]; at 100.0 µM 1% | [5]; [17] -60% | [5]; [18] -30% | [5]; at 50.0 µM -44.6% | [6]; at 1.2 µM -1% | [6]; at 3.7 µM -4% | [6]; [17] -64% | [6]; at 11.0 µM -3% | [6]; at 33.0 µM -2% | [6]; [18] 25% | [6]; at 50.0 µM 12.3% | [6]; at 100.0 µM 3% | [8]; at 1.2 µM -1% | [8]; at 3.7 µM 1% | [8]; at 11.0 µM 2% | [8]; at 33.0 µM 2% | [8]; at 100.0 µM -2% | [9]; [17] -110% | [9]; [18] 29% | [9]; at 50.0 µM -9.65%
